Experiments:
Assay in all cases: PBM binding z-score (relative to random genomic background probes); higher = stronger binding; sequences stand for … in GC…GCGATTGACAGCGTAGAATGAAGG
[1] = tested on: PPARg:RXRa DBDmut IVT, anti-RXR (DBD mutation: RXRa K156A/R161A, NR concentration 270 nM, RXRa partner concentration 90 nM)
How it was run: (§1)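 The probes on custom Agilent 4×180K protein-binding microarrays were double-stranded, with 34-nt variable regions bearing direct-repeat seeds, single-nucleotide variants, half-site ablations and random human genomic background sequences. Incubation lasted 1 h with ligand-free nuclear receptor dimers in PBS pH 7.4, 2% milk, 0.02% Triton X-100, 1 mM DTT, 0.2 mg/mL BSA and 0.4 mg/ml salmon testes DNA. Antibodies against each partner (one per run) detected bound dimers, and fluorescence scans were regression-normalized. Binding z-scores take the random background probes as reference.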

[2] = tested on: PPARg:RXRa IVT, anti-PPARg (NR concentration 270 nM, RXRa partner concentration 90 nM)
How it was run: as §1

[3] = tested on: PPARg DBDmut:RXRa IVT, anti-PPARg (DBD mutation: PPARg1 K132A/R137A, NR concentration 270 nM, RXRa partner concentration 90 nM)
How it was run: as §1

[4] = tested on: PPARg DBDmut IVT, anti-PPARg (DBD mutation: PPARg1 K132A/R137A, NR concentration 270 nM)
How it was run: as §1

[5] = tested on: PPARg homodimer (NR concentration 180 nM)
How it was run: as §1

[6] = tested on: PXR:RXRa (NR concentration 270 nM, RXRa partner concentration 90 nM)
How it was run: as §1

[7] = tested on: PXR homodimer (NR concentration 270 nM)
How it was run: as §1

[8] = tested on: RARa:RXR (NR concentration 270 nM, RXRa partner concentration 90 nM)
How it was run: as §1

[9] = tested on: RARa homodimer (NR concentration 270 nM)
How it was run: as §1

[10] = tested on: RARb:RXRa (NR concentration 270 nM, RXRa partner concentration 90 nM)
How it was run: as §1

Sequence | PBM binding z-score [1] | PBM binding z-score [2] | PBM binding z-score [3] | PBM binding z-score [4] | PBM binding z-score [5] | PBM binding z-score [6] | PBM binding z-score [7] | PBM binding z-score [8] | PBM binding z-score [9] | PBM binding z-score [10]
ATCTCTAGGTAACAAATTCAGTGAAAGAGAGGAC | 2.5 | 2.57 | 1.67 | 1.65 | 0.744 | 0.225 | 0.486 | 0.657 | 1.4 | 0.701
CAAACTTGGTCAAGAGGTCAAAGTCCGCTTCCCG | 2.35 | 3.8 | 0.805 | 0.619 | 2.46 | 5.73 | 1.66 | 6.15 | 1.11 | 4.47
GATACAGGTTCAAGGCCAGAGTACGCGTATTGAT | -0.252 | 0.582 | -0.175 | -0.432 | 1.38 | 1.9 | 0.971 | 1.61 | 0.647 | 1.79
CAGCCTAGGTCAGGGTCAGTATAGGAGGAACGTT | 1.2 | 2.57 | 0.511 | -0.598 | 1.63 | 2.38 | 0.127 | 3.04 | 0.15 | 4.31
CAAACTAGGTCACCGGAAGGTCAAAGTCCGCATG | 8.69 | 8.91 | 2.7 | 2.01 | 6.37 | 5.88 | 1.99 | 6.98 | 2.38 | 5.37
GATACAGGGTCAGCTAGAGGCCAGGGTATGGAAA | 0.631 | 2.38 | 0.352 | -0.589 | 2.74 | 2.94 | 0.0758 | 4.28 | 0.0773 | 4.06
CCTCTGAGGACAACAGGAGGTCAGAGCTGCCAGA | 0.791 | 0.943 | -0.185 | -0.809 | 1.58 | 1.87 | 0.497 | 2.39 | 0.218 | 2.9
CCTAGCAGGGCAGGGTCACTCAAGCATTTCGCTT | 0.873 | 1.78 | -1.54 | -0.906 | 1.69 | 2.92 | -0.402 | 3.98 | -0.114 | 3
AGAATGAGGTTATTAAGATCCGGGAATTGCGGTC | 2.93 | 2.17 | 0.655 | 0.352 | 1.11 | 0.959 | 0.153 | 1.28 | -0.0311 | 1.48
CCTTACGGGTCACTAGGTTATAGCACGACGAGCG | 4.54 | 5.69 | 1.5 | 0.896 | 2.59 | 2.84 | -0.213 | 3.7 | 0.907 | 3.7
CCTCGGAGGACAACAGGAGGTCAGGGCTGCCAGA | -0.161 | 0.479 | -0.962 | -1.94 | 1.52 | 2.11 | 0.134 | 2.83 | 0.694 | 3.01
GCTCGGACGACAAGGTCAGAGCTTTGTCCGTAGA | -0.353 | -0.175 | -1.38 | -1.46 | 0.248 | 1.73 | -0.194 | 2.24 | -0.933 | 2.84
CAAACTAGGTCAAGAGGTCAAGGTCCGCTTCCCG | 8.52 | 8.45 | 0.83 | -0.359 | 5.33 | 5.88 | 1.72 | 7.29 | 2.29 | 5.54
TCTCGGAGCACACGAAAGGTCAGAGCTCGACATC | 0.786 | 0.883 | -0.964 | -0.475 | 2.57 | 3.52 | -0.0353 | 4.12 | 0.999 | 3.45
CCTGCTAGGTCATGGCCAGCTAATCTACAGTATG | 4.25 | 3.91 | 0.0686 | -0.931 | 0.851 | 1.27 | -0.389 | 2.49 | -0.572 | 3.98
GATACAGGGTCAGCTAAAGGCCAGAGTATGGAAA | 1.25 | 2.78 | 0.576 | -0.417 | 2.2 | 2.68 | -0.205 | 4.25 | 0.412 | 4.26
ATATGTAGGTGATCGGGTCATTCAGTTTGCGCAT | 7.23 | 7.11 | 1.94 | 2.7 | 1.86 | 3.27 | 6.72 | 2.77 | 0.81 | 2.01
TTACCAAGGTGAGCTGCGGTCGTTGATCCAACTC | 0.329 | 1.64 | 0.125 | -0.586 | -0.584 | 1.38 | -0.459 | 0.61 | -0.775 | 1.07
GGAGCGAGGGCATTCGAGTTGATAGCATGGCGAT | 0.18 | 0.079 | -0.936 | -1.62 | -0.569 | 3.55 | 0.905 | 1.1 | -0.544 | 1.75
TCATATAGGTACACAGGTGAAAGTCCGTAAGTTA | 3.06 | 2.34 | 0.518 | 0.496 | 1.23 | 1 | 0.981 | 0.908 | 1.26 | 0.943
TATGCTAGGTCAACGATGGTCAGCTAATCTGCTA | 2.97 | 3.84 | 1.31 | 1.14 | 1.14 | 1.77 | -0.438 | 2.6 | -0.282 | 3.96
CCGACTGGGGCCTAAGGTTACCATAAGCCAGCCC | -0.456 | -0.247 | -1.22 | -1.84 | 0.088 | 0.127 | -0.726 | 0.85 | 0.205 | 0.778
ACTAGTTGGTCAGCTGAAGTCACACACAATTCGG | 0.924 | 0.828 | 0.539 | 0.649 | 0.462 | -0.105 | -0.357 | 0.136 | 0.213 | 0.828
ATCGAAAGGTCGACGAGGTGAGGATACACCGTTT | 0.8 | 2.39 | 0.388 | 0.42 | 1.72 | 2.77 | 0.496 | 3.52 | 0.262 | 3.98

Reference: the supplement of paper PMC6555819
